Experiment [1] has as its target T1, ETS1 (UniProt P14921).
T1 sequence: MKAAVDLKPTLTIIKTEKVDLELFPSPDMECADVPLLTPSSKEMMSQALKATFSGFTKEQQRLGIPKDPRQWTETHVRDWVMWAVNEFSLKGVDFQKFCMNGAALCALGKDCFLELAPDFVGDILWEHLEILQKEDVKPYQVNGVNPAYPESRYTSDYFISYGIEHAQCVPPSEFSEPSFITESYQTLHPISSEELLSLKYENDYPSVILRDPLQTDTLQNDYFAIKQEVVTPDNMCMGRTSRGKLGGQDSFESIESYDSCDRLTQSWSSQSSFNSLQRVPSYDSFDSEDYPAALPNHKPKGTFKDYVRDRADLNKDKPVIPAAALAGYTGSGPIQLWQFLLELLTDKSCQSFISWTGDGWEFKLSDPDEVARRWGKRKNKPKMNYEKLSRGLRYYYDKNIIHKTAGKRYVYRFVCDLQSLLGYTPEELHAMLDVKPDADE
Kind of experiment: ETS1 binding intensity (PBM fluorescence), ETS1 alone (arbitrary fluorescence units); higher = stronger binding. Conditions: ETS1 concentration 1 nM; RUNX1 concentration 0 nM.

For experiment [2], the target named is RUNX1 (UniProt Q01196). As to the kind of experiment: RUNX1 binding intensity (PBM fluorescence), RUNX1 alone (arbitrary fluorescence units); higher = stronger binding. As to conditions: RUNX1 concentration 2 nM; ETS1 concentration 0 nM. Here is the method:
(§1)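 Cooperative gcPBM on 36-bp genomic probes with neighbouring ETS1 and RUNX1 sites. Recombinant human RUNX1 (2 nM) was incubated alone or with ETS1 (25 nM) and detected with anti-RUNX1 antibody plus Alexa488 secondary. Values are medians over 4 replicate spots; the RUNX1+ETS1 data were normalised to the RUNX1-only data. The probes sit in constant array flanks that are not printed.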

In experiment [3] the target is T1, ETS1. As to the kind of experiment: ETS1 binding intensity (PBM fluorescence) in presence of RUNX1, normalised to ETS1-only experiment (arbitrary fluorescence units); higher = stronger binding. Conditions: ETS1 concentration 1 nM; RUNX1 concentration 25 nM.
In experiment [4] the target is RUNX1 (UniProt Q01196). As to the kind of experiment: RUNX1 binding intensity (PBM fluorescence) in presence of ETS1, normalised to RUNX1-only experiment (arbitrary fluorescence units); higher = stronger binding. Conditions: RUNX1 concentration 2 nM; ETS1 concentration 25 nM. How it is done: as §1
RUNX1, sequence (Q01196 whole entry): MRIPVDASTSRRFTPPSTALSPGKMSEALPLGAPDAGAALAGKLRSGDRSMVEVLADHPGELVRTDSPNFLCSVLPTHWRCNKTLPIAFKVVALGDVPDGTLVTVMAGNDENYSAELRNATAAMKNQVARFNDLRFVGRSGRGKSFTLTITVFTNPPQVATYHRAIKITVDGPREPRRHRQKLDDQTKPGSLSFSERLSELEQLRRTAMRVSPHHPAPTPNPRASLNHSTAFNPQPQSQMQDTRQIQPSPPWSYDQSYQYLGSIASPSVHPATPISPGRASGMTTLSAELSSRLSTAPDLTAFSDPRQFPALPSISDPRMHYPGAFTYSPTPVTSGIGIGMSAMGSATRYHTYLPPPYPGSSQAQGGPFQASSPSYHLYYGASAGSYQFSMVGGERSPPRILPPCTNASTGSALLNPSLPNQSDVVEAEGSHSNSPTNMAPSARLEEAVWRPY
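Wherever RUNX1 binding intensity (PBM fluorescence) in presence of ETS1, normalised to RUNX1-only experiment is given: Full-length recombinant human ETS1 or RUNX1 bound to double-stranded 36-bp genomic probes on microarrays, detected by protein-specific primary antibody and Alexa488 secondary, spot fluorescence as median of four replicate spots.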
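Wherever RUNX1 binding intensity (PBM fluorescence), RUNX1 alone is given: Full-length recombinant human RUNX1 bound to double-stranded 36-bp genomic probes on a high-density microarray, scored as Alexa488 fluorescence per spot via anti-RUNX1 antibody, median of four replicate spots.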

On to ATCCCACTATAGGAAGCTTCTCTGTGGTTTTGAGCC, for which the ETS1 binding intensity was found to be 369 with ETS1 [1] and 1640 with ETS1 [3]. Moreover, the RUNX1 binding intensity with RUNX1 [2] turned out to be 1370; with RUNX1 [4], 1910.
For the sequence GGAGCATCCCGGAAGTCGTCACTGCGGCCGCTCCCG, the ETS1 binding intensity with ETS1 [1] is 6420; with ETS1 [3], 8070. Besides, the values for the RUNX1 binding intensity with RUNX1 [2] and in the experiment with RUNX1 [4] were 690 and 1770, respectively.
Take CCTGGGGGGCCGGAAGCCCCGCTGCGGCCCCAGCCC: the ETS1 binding intensity with ETS1 [1] came to 3060; with ETS1 [3] it was 2480. For the same sequence, the RUNX1 binding intensity with RUNX1 [2] came out at 737; in the experiment with RUNX1 [4], 1130.
With GCCACTATTTCCTGCCTTCTGCGGCTGAGAGTCCCA, the ETS1 binding intensity was found to be 981 in the experiment with ETS1 [1] and 997 in the experiment with ETS1 [3]. Moreover, the values for the RUNX1 binding intensity with RUNX1 [2] and with RUNX1 [4] were 1220 and 3520, respectively.
Regarding GTAGCTCCTCCCACTTCCCGTGGTTTTCGGTTGAAC, the values for the ETS1 binding intensity in the experiment with ETS1 [1] and in the experiment with ETS1 [3] were 564 and 916, respectively. Further, the figures for the RUNX1 binding intensity with RUNX1 [2] and with RUNX1 [4] were 1240 and 2760, respectively.
Regarding GCCCAGGGAAGCACTTCCTGCGGGGCGCGGTGCAGC, the ETS1 binding intensity in the experiment with ETS1 [1] was 1030; in the experiment with ETS1 [3], 1270. In addition, the results for the RUNX1 binding intensity with RUNX1 [2] and with RUNX1 [4] were 744 and 1500, respectively.
In the same order, the values of GGGCAGGGCATTTCCTTTGTGGCTGGTGCTCACGGA are 493, 413, 710 and 1360.
The matching figures for CAGCTCTCTCGCTTCCTGTGGTGTAAACATGAAGCA: 1570, 1400, 964 and 1500.
ACAGAGAAGCTTCCTATTGTGGGATTCACCACCACC: the ETS1 binding intensity is 623 with ETS1 [1] and 705 in the experiment with ETS1 [3]. The RUNX1 binding intensity with RUNX1 [2] is 735; in the experiment with RUNX1 [4] it was 942.
For the sequence AGTACGATGGGAGGAAGTGGTTTGTAAGAGGAGGAC, the ETS1 binding intensity was determined as 1740 in the experiment with ETS1 [1] and 3390 with ETS1 [3]. In addition, the RUNX1 binding intensity in the experiment with RUNX1 [2] came out at 640; with RUNX1 [4] it was 1490.
In the same order, the values of GCGCGGCCAGAGAAAGGATGTGGTATAGCAGAAAGT are 1260, 4380, 865 and 1040.

Values taken from the supplement of paper PMC10681739.
